Results reported in PubChem BioAssay AID504706 (National Center for Advancing Translational Sciences (NCATS), 2011).
About 200 (0.062%) of roughly 320,000 compounds were called active. About 6% were inconclusive and are not listed. Calls come from the whole dose curve; as a rule, active = well fitted activation curve with a large enough effect; inconclusive = small, poorly fitted or top-dose-only effect; inactive = no such curve, though single readings can be large or run the other way. Only a selection was taken, and actives are over-represented in it overall.

Experiment: qHTS assay for re-activators of p53 using a Luc reporter; note: nearly all actives have a fitted effect of over 45% in size; for activity change, positive = activation: % of control where 0% means no effect
Details: H1299 p53-A138V BP100-luciferase reporter, luminescence, 24 h; series mostly up to 92.2 µM; activity change, positive = activation: at the top concentration
Source text: The p53 tumor suppressor plays a key role in suppression of tumorigenesis and in human carcinogenesis. It is frequently found inactivated in human cancers, mainly by point mutation. These point mutations are found in a wide variety of human cancers and a majority of them affect the DNA binding domain of the protein. The point mutations either alter native p53 conformation or abolish DNA contact. Additionally, cancer cells with p53 mutations are more resistant to chemo-radiation therapies. In order to find activators to reactivate this important protein, a cell-based screen for p53-dependent luciferase-reporter expression was developed. A p53-null H1299 lung cancer cell line was stably co-transfected with a temperature sensitive p53 mutant, p53-A138V, and a p53-responsive BP100-luciferase reporter. This cell model has previously been characterized in a gene chip profiling experiment for p53 activation. By lowering the culture temperature from 37 deg C (mutant p53 conformation) to 32 deg C (w.t. p53 conformation), a 30-60 fold increase in activation of luciferase activity is observed. At assay temperate, 37 deg C, basal reporter expression is very low and after the addition of detection reagent, a luminescent read-out is carried out. NIH Chemical Genomics Center [NCGC] NIH Molecular Libraries Probe Production Centers Network [MLPCN] MLPCN Grant: DA031088-01A1 Assay Provider (PI): Yi Sung, University of Michigan at Ann Arbor
5ul of 1000 cells per well are dispensed in all wells except column 4, into white solid-bottom TC-treated Kalypsys plates. The cells are kept in Opti-MEM and supplemented with 10% FBS and dispensed using a Multidrop (Thermo). Then using the Kalypsys pin-tool, 23nl of compounds are pinned. The compounds are starting concentration at 10mM, with 1:5 dilution, 4 points, and the control compound nocodazole is pinned in column 1 at 25mM, 1:3 dilution, in duplicate, 25mM nocodazole is pinned in column 2. Please note, all concentrations are working concentrations. 5ul of 1pM purified luciferase enzyme is dispensed using the Kalypsys dispenser in column 4. Plates are incubated for 24 hrs at 37 deg C, 5% CO2, and 95% humidity. Then 4ul of the detection reagent Amplite (ABD Bioquest) is added using the Kalypsys dispenser. Plates are incubated for 10 min at ambient room temperature and are then read on the ViewLux (Perkin Elmer) using a clear filter for a luminescent read-out.
Potency is the fitted concentration of half-maximal effect.

| Compound | activity change, positive = activation | Potency |
| --- | --- | --- |
| Cc1ccc(NS(=O)(=O)c2ccc(C(C)C)cc2)cc1S(=O)(=O)N1CCOCC1 | -4.53% (inactive) | – |
| N#CCCN(C(=O)COC(=O)c1ccc2c(c1)OCCO2)c1ccccc1 | -10.6% (inactive) | – |
| CCN(C(=O)COC(=O)CCC(=O)c1cccs1)C1CCCCC1 | -2.62% (inactive) | – |
| CC[C@]12c3[nH]c4cc(CCC(=O)N(C)C)ccc4c3CCN1C(=O)[C@@H](CC(=O)NCCCn1ccnc1)C[C@@H]2C(=O)N1CCN(C(=O)C2CC2)CC1 | -3.3% (inactive) | – |
| CCOC(=O)C1CCN(C(=O)CN2C(=O)NC(C)(c3ccc4cc(OC)ccc4c3)C2=O)CC1 (stereo not drawn) | -3.98% (inactive) | – |
| Cc1c(Cl)cnc(NC(=O)COC(=O)C2CCCC2)c1Cl | -1.21% (inactive) | – |
| Cc1nn(-c2ccccc2)c(Cl)c1C(=O)Nc1ccccc1 | 10% (inactive) | – |
| O=C(/C=C/c1ccc(Cl)c([N+](=O)[O-])c1)c1ccc(O)cc1 | -13.6% (inactive) | – |
| Nc1ncnc2c1ncn2[C@@H]1O[C@H](CNCc2cccn2-c2nccs2)[C@@H](O)[C@H]1O | 3.16% (inactive) | – |
| C[C@H](CO)N1C[C@H](C)[C@H](CN(C)C(=O)Nc2ccc(C(F)(F)F)cc2)Oc2c(NC(=O)c3ccncc3)cccc2C1=O | -2.92% (inactive) | – |
| CC(C)CC1NC(=O)c2cc(Cl)ccc2-n2c1nc1ccccc1c2=O (stereo not drawn) | -4.01% (inactive) | – |
| Cc1ccc(S(=O)(=O)Nc2ccc3c(c2)C(=O)N([C@H](C)CO)C[C@@H](C)[C@@H](CN(C)C(=O)Nc2cccc4ccccc24)O3)cc1 | -4.09% (inactive) | – |
| Cc1nn(-c2ccccc2)c(C)c1/C=C/C(=O)OC(C)C(N)=O (stereo not drawn) | 8.78% (inactive) | – |
| O=C(/C=C/c1ccc2c(c1)OCCO2)c1ccc(O)cc1 | – | 22.4 µM (active) |
| CCCCC[C@@H]1C=C(C(=O)O)[C@H](c2ccc(C#N)cc2)N1S(=O)(=O)c1ccc(C)cc1 | -8.31% (inactive) | – |
| CC(C)N(C(=O)[C@H]1C[C@H](CC(=O)NCCC2=CCCCC2)C(=O)N2CCc3c([nH]c4cc(CCC(=O)N(C)C)ccc34)[C@]12C)C(C)C | -2.05% (inactive) | – |
| CC[C@]12c3[nH]c4ccc(OC)cc4c3CCN1C(=O)C(CC(=O)NCCN1CCOCC1)C[C@@H]2C(=O)N1CCN(C(=O)C2CC2)CC1 (stereo partly drawn) | 2.11% (inactive) | – |
| O=C(NOCc1ccccc1)c1cccc([N+](=O)[O-])c1 | 24.5% (inactive) | – |
| CC(C)N(C(=O)[C@H]1C[C@H](CC(=O)NC(C)(C)C)C(=O)N2CCc3c([nH]c4ccc(Cl)cc34)[C@]12C)C(C)C | -11.8% (inactive) | – |
| Cc1ccc(S(=O)(=O)N2CCN(C(=O)CN3C(=O)NC(C)(c4ccc(Cl)cc4)C3=O)CC2)c(C)c1 (stereo not drawn) | 11.7% (inactive) | – |
| COc1ccc(CNC(=O)C[C@H]2C[C@H](C(=O)N3CCOCC3)[C@@]3(CCC4CCCC4)c4[nH]c5ccc(Cl)cc5c4CCN3C2=O)cc1OC | 5.3% (inactive) | – |
| CC1O[C@H](OC2C(COC3OC(CO)C(O)[C@H](O)C3O)OC(OC3CC[C@]4(C)C(CC[C@@]5(C)[C@@H]4C=C[C@]46OC[C@@]7(CCC(C)(C)C[C@H]74)C(O)C[C@@]56C)C3(C)C)C(O)C2O)C(O)C(O)C1O (stereo partly drawn) | 0.455% (inactive) | – |
| CN(C)C(=O)CCc1ccc2c3c([nH]c2c1)[C@]1(C)[C@@H](C(=O)N2CCOCC2)C[C@H](CC(=O)NCCc2ccccn2)C(=O)N1CC3 | 21.2% (inactive) | – |
| COc1cc(/C=C/C(=O)Nc2ccc(OC)c(S(=O)(=O)N3CCOCC3)c2)ccc1OCC#N | -10.6% (inactive) | – |
| COc1ccc(C(=O)COC(=O)CN2C(=O)C3CC=CCC3C2=O)c(OC)c1 (stereo not drawn) | -10.4% (inactive) | – |
| CC(=O)Nc1ccc(S(=O)(=O)Nc2ccc(N3CCCCC3)cc2)cc1 | 7.31% (inactive) | – |
| O=C1OC[C@@H]2CCCN2C(=O)[C@H](CC(=O)N(CCO)Cc2ccccc2)C/C=C\CC[C@@H]1Cc1ccc(F)cc1 | 5.47% (inactive) | – |

| Compound | activity change, positive = activation | Potency |
| --- | --- | --- |
| CCN(CC(=O)NCc1ccc(F)cc1)S(=O)(=O)c1ccc(Cl)s1 | -4.07% (inactive) | – |
| O=C(NCC#CCSc1nnc(-c2cccc3ccccc23)o1)c1cccs1 | 4.19% (inactive) | – |
| CCOC(=O)C1CCCN(C(=O)CSc2nnc3nc(C)cc(C)n23)C1 (stereo not drawn) | 2.38% (inactive) | – |
| COc1ccccc1C(=O)Nc1ccc(C)c(S(=O)(=O)N2CCCCC2)c1 | -8.11% (inactive) | – |
| Cc1nn(-c2ccccc2)c(Cl)c1/C=C/C(=O)c1ccc(O)cc1 | – | 22.4 µM (active) |
| Cn1c(-c2ccc(C(F)(F)F)cc2)cc2onc(-c3ccccc3)c2c1=O | – | 22.4 µM (active) |
| O=C1NC(Cc2ccc(O)cc2)c2nc3ccc(Cl)cc3c(=O)n2-c2ccccc21 (stereo not drawn) | 3.93% (inactive) | – |
| O=C(CC1SC(N2CCOCC2)=NC1=O)Nc1ccccc1F (stereo not drawn) | -4.02% (inactive) | – |
| CCCCNc1c(-c2ccc(OC)c(Sc3ccc(OC)cc3)c2)nc2ccc(Cl)cn12 | 5.53% (inactive) | – |
| O=C(COC(=O)c1ccncc1)Nc1ccc2c(c1)OCO2 | 0.759% (inactive) | – |
| O=C(C[C@H]1C[C@H](C(=O)N2CCOCC2)[C@@]2(CCC3CCCC3)c3[nH]c4ccc(Cl)cc4c3CCN2C1=O)NCc1ccco1 | -4.21% (inactive) | – |
| O=C(NCCc1ccccc1)c1ccc2c(c1)N(Cc1ccccc1)CCS2 | 8.11% (inactive) | – |
| CN(C(=O)c1cccc(NC(=O)Cc2cccc([N+](=O)[O-])c2)c1)C1CCCCC1 | -1.26% (inactive) | – |
| COC(=O)c1ccc(/C=C/c2c(-c3ccc(OC)cc3)sc3ccccc23)cc1 | 1.3% (inactive) | – |
| CCN1C[C@@H]2[C@@H]3C(=O)N(Cc4ccccc4)C(=O)[C@@H]3[C@](Cc3ccccc3)(C(=O)OC)N2C1=NC1CCCCC1 | -5.11% (inactive) | – |
| CC[C@]12c3[nH]c4cc(CCC(=O)N(C)C)ccc4c3CCN1C(=O)[C@@H](CC(=O)NCC13CC4CC(CC(C4)C1)C3)C[C@@H]2C(=O)N1CCN(C(=O)C2CC2)CC1 | 7.54% (inactive) | – |
| CCC(C)c1ccc(NC(=O)COC(=O)C2CCCC2)cc1 (stereo not drawn) | 22.8% (inactive) | – |
| O=c1c2ccccc2c(-c2ccc(F)cc2)nn1-c1ccc(C(F)(F)F)cc1 | 3.3% (inactive) | – |
| COc1ccc(Br)cc1CN(C)C(=O)C1CC(=O)N(C2CCCC2)C1 (stereo not drawn) | -4.98% (inactive) | – |
| Cc1cccc(-c2noc(-c3ccc(F)cc3)n2)c1 | – | 31.6 µM (active) |
| COc1ccccc1N(CCOc1ccccc1)S(=O)(=O)c1ccccc1 | 4.72% (inactive) | – |
| COc1ccc2[nH]c3c(c2c1)CCN1C(=O)C(CC(=O)NCc2cccc(C(F)(F)F)c2)C[C@H](C(=O)N2CCOCC2)[C@@]31C (stereo partly drawn) | -2.15% (inactive) | – |
| Cc1ccc(NC(=O)c2cc(-c3ccccc3O)n[nH]2)cc1C | -0.764% (inactive) | – |
| CC(=O)Nc1ccc(C(=O)/C=C/c2ccc[nH]2)cc1 | 9.7% (inactive) | – |
| CC1CCCN(c2ccc(C(=O)NCCc3ccccc3)cn2)C1 (stereo not drawn) | – | 35.5 µM (active) |
| COc1ccc2[nH]c3c(c2c1)CCN1C(=O)C(CC(=O)NCCCN(C)C)C[C@H](C(=O)N2CCOCC2)[C@@]31CCC1CCCC1 (stereo partly drawn) | -5.21% (inactive) | – |
